{
  "source": "PubChem BioAssay AID1688",
  "about": "(National Center for Advancing Translational Sciences (NCATS), 2009)",
  "note": "About 2,400 (1.1%) of roughly 220,000 compounds were called active. About 7% were inconclusive and are not listed. The sample holds actives, similar compounds and a random draw of the others, so the mix is not that of the screen. Calls come from the whole dose curve; as a rule, active = well fitted inhibition curve with a large enough effect; inconclusive = small, poorly fitted or top-dose-only effect, or effect the other way; inactive = no such curve, though single readings can be large or run the other way. % is set by controls: 0 for no effect and ±100 for the full control effect; potency is the fitted concentration of half-maximal effect.",
  "data": [
    {"assay": "qHTS Multiplex Assay to Identify Dual Action Probes in a Cell Model of Huntington: Aggregate Formation (GFP); note: nearly all actives have a fitted effect of over 60% in size", "details": "PC12 HttQ103-GFP aggregates, Acumen cytometry, 40 h; series mostly up to 9.22 µM; activity change, negative = inhibition: at the top concentration", "in_short": "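PC12 cells stably carrying ecdysone-inducible HTT exon 1 Q103–GFP were induced with tebufenozide (100 nM final) and treated with library compounds in titration. GFP aggregates in lysates were counted by laser scanning cytometry.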", "values": [
      {"compound": "CCc1ccc2nc(Nc3ncc(C(C)=O)c(C)n3)nc(C)c2c1", "activity change, negative = inhibition": "-19.3% (inactive)"},
      {"compound": "COc1ccc(-c2cc(C(=O)NCc3ccco3)no2)cc1OC", "activity change, negative = inhibition": "10.5% [at 46.1 µM] (inactive)"},
      {"compound": "C/C(=N/NC(=O)c1ccn(C)n1)c1ccncc1", "activity change, negative = inhibition": "8.06% (inactive)"},
      {"compound": "CCC(=O)Nc1ccc(C(=O)Nc2cccc(OC)c2)cc1", "activity change, negative = inhibition": "0.618% [at 46.1 µM] (inactive)"},
      {"compound": "CC(C)Sc1nnc([C@H](Cc2ccccc2)NC(=O)OC(C)(C)C)o1", "activity change, negative = inhibition": "9.88% (inactive)"},
      {"compound": "Cc1nn(Cc2ccc(Cl)c(Cl)c2)c(C)c1NC(=O)c1cc(C2CC2)on1", "Potency": "17.8 µM (active)"},
      {"compound": "CCOc1ccc(NC(=O)c2ccccc2NS(C)(=O)=O)cc1", "activity change, negative = inhibition": "20.3% (inactive)"},
      {"compound": "CCn1c(CN2C(=O)CSc3ccccc32)n[nH]c1=S", "activity change, negative = inhibition": "-2.01% (inactive)"},
      {"compound": "COc1cc(NC(=O)c2cccnc2SC)cc(OC)c1", "activity change, negative = inhibition": "-3.73% [at 46.1 µM] (inactive)"},
      {"compound": "NC(=O)Cc1ccc2c(c1)[nH]c1ccccc12", "activity change, negative = inhibition": "14% (inactive)"},
      {"compound": "CCc1ccc(-c2nn(-c3ccccc3)cc2CSC(=N)N)cc1", "Potency": "17.8 µM (active)"},
      {"compound": "CCc1ccc(S(=O)(=O)NCC(O)COc2ccc(OC)cc2)cc1", "note": "(stereo not drawn)", "activity change, negative = inhibition": "-7.53% (inactive)"},
      {"compound": "Cn1nnc(NC(=O)CSc2ncn[nH]2)n1", "activity change, negative = inhibition": "-1.4% [at 46.1 µM] (inactive)"},
      {"compound": "Cc1cnc(NC(=O)CSc2c(Cl)cccc2Cl)s1", "activity change, negative = inhibition": "-1.32% [at 46.1 µM] (inactive)"},
      {"compound": "COC(=O)c1ccc(Cc2ccccc2)o1", "Potency": "0.0004 µM (active)"},
      {"compound": "O=C(NCc1ccncc1)C(=O)NCc1ccco1", "activity change, negative = inhibition": "-9.62% [at 46.1 µM] (inactive)"},
      {"compound": "CC1(C)CC(=O)c2ccc(O)cc2O1", "activity change, negative = inhibition": "32.4% [at 46.1 µM] (inactive)"},
      {"compound": "CCOC(=O)N1CCN(C(=O)c2ccc3c(c2)N(Cc2ccc(C)cc2)CCS3)CC1", "Potency": "11.2 µM (active)"},
      {"compound": "O=c1[nH]n2c(-c3ccccc3)nc(O)c2c2ccccc12", "activity change, negative = inhibition": "-14.4% (inactive)"},
      {"compound": "O=c1c2c(ncn1Cc1ccccc1)nc1n2CCC1", "activity change, negative = inhibition": "-20.5% [at 46.1 µM] (inactive)"},
      {"compound": "COc1ccccc1CNC(=O)CCn1c(=O)sc2ccccc21", "activity change, negative = inhibition": "0.103% [at 46.1 µM] (inactive)"},
      {"compound": "O=C(Nc1cc(C(F)(F)F)ccc1Cl)c1cc(C2CC2)on1", "activity change, negative = inhibition": "-12.3% [at 46.1 µM] (inactive)"},
      {"compound": "O=C(Nc1cccc(Cl)c1)Nc1ccccc1NS(=O)(=O)c1cccs1", "Potency": "11.2 µM (active)"},
      {"compound": "CCOc1cccc(C(=O)Nc2cccnc2)c1", "activity change, negative = inhibition": "9.21% [at 46.1 µM] (inactive)"},
      {"compound": "COc1ccc(NC(=S)Nc2ccccc2Cl)cn1", "activity change, negative = inhibition": "7.84% [at 46.1 µM] (inactive)"},
      {"compound": "Clc1ccc2c(c1)C1=C(C(c3ccncc3)O2)C(c2ccc(Br)cc2)n2ncnc2N1", "note": "(stereo not drawn)", "Potency": "12.6 µM (active)"},
      {"compound": "O=C(O)c1ccc(NC(=O)C2CCCCC2)cc1", "activity change, negative = inhibition": "8.31% [at 46.1 µM] (inactive)"},
      {"compound": "CC(CO)(CO)NC(=O)c1ccc(=O)[nH]n1", "activity change, negative = inhibition": "11.4% (inactive)"},
      {"compound": "Cc1cc(C)cc(OCC(=O)O/N=C(\\N)Cc2ccc([N+](=O)[O-])cc2)c1", "activity change, negative = inhibition": "-1.2% (inactive)"},
      {"compound": "N#Cc1ccc(C(=O)Nc2nc(-c3cccs3)c(C(=O)C(F)(F)F)s2)cc1", "Potency": "2.82 µM (active)"},
      {"compound": "O=C(Cc1c(F)cccc1Cl)Nc1ccc(-n2cnnn2)cc1", "activity change, negative = inhibition": "-5.01% [at 46.1 µM] (inactive)"},
      {"compound": "O=C(O)CC1=C(Nc2ccccc2)C(=O)N(c2ccccc2)C1c1ccc(Cl)cc1", "note": "(stereo not drawn)", "activity change, negative = inhibition": "16.1% (inactive)"},
      {"compound": "COc1ccc(CS(=O)/C(Cl)=C(/Cl)C(=O)Nc2ccc(OC)nc2)cc1", "note": "(stereo not drawn)", "Potency": "5.01 µM (active)"},
      {"compound": "Cc1nnc(N/N=C/c2ccccn2)[nH]c1=O", "activity change, negative = inhibition": "-25.2% (inactive)"},
      {"compound": "COC(C(=O)Nc1ccc(C(C)=O)cc1)c1ccccc1", "note": "(stereo not drawn)", "activity change, negative = inhibition": "3.95% [at 46.1 µM] (inactive)"},
      {"compound": "c1ccc2c(c1)OCC(CNc1ncnc3nc[nH]c13)O2", "note": "(stereo not drawn)", "activity change, negative = inhibition": "-28.7% [at 46.1 µM] (inactive)"},
      {"compound": "Cc1ccccc1NCC(=O)N/N=C\\c1ccc([N+](=O)[O-])s1", "Potency": "11.2 µM (active)"},
      {"compound": "CN(CC(O)COc1ccc(S(=O)(=O)N2CCOCC2)cc1Cl)C1CCCCC1", "note": "(stereo not drawn)", "activity change, negative = inhibition": "-4.06% (inactive)"},
      {"compound": "Cn1c(SCC(=O)N2CCCc3ccccc32)nc2ccccc2c1=O", "Potency": "7.94 µM (active)"},
      {"compound": "CCN(CCNC(=O)C1=C(C)C(=O)OC12CCC(C)CC2)c1ccccc1", "note": "(stereo not drawn)", "activity change, negative = inhibition": "-10.9% (inactive)"},
      {"compound": "O=C(CSc1nc(-c2ccco2)cc(C(F)(F)F)n1)N1CCc2ccccc2C1", "activity change, negative = inhibition": "9.77% [at 46.1 µM] (inactive)"},
      {"compound": "O=C(O)Cc1ccc(-c2ccccc2)cc1", "activity change, negative = inhibition": "4.1% [at 46.1 µM] (inactive)"},
      {"compound": "O=C(CCCCCNC(=O)c1ccccc1)N/N=C/c1ccccc1", "activity change, negative = inhibition": "10.1% [at 46.1 µM] (inactive)"},
      {"compound": "Cc1cc(C)cc(NS(=O)(=O)c2ccc(F)cc2)c1", "activity change, negative = inhibition": "23.6% (inactive)"},
      {"compound": "CC(/C=C/c1ccco1)=N/NC(=O)C1COc2ccccc2O1", "note": "(stereo not drawn)", "activity change, negative = inhibition": "4.37% (inactive)"},
      {"compound": "O=c1c2ccccc2nc2n1C(CSCc1ccccc1)CS2", "note": "(stereo not drawn)", "Potency": "11.2 µM (active)"},
      {"compound": "COc1cc(OC)c(OC)cc1/C=N/Nc1ncnc2c1[nH]c1ccc(C)cc12", "activity change, negative = inhibition": "-13.5% (inactive)"},
      {"compound": "COc1ccc(-c2nn(C)c(=O)c3ccccc23)cc1NC(=O)COc1ccccc1", "activity change, negative = inhibition": "-17.9% [at 46.1 µM] (inactive)"},
      {"compound": "NCCCCC(N)C(=O)O", "note": "(stereo not drawn)", "activity change, negative = inhibition": "-9.12% [at 46.1 µM] (inactive)"},
      {"compound": "COCCn1c(C)cc(C(=O)CSc2ncnc3sc4c(c23)CCC4)c1C", "Potency": "6.31 µM (active)"},
      {"compound": "Cc1ccc(Cl)c(OCC(=O)NN2CCN(C)CC2)c1", "activity change, negative = inhibition": "10.6% (inactive)"},
      {"compound": "O=C(CC(O)(C(F)(F)F)C(F)(F)F)Nc1ccc(Cl)c(Cl)c1", "Potency": "5.01 µM (active)"},
      {"compound": "CC(C)(C)n1cnnc1Sc1ccc([N+](=O)[O-])cn1", "activity change, negative = inhibition": "4.48% (inactive)"},
      {"compound": "COc1ccc(NC(=O)C2=NNC(=O)CC2)cc1S(=O)(=O)N1CCCCC1", "activity change, negative = inhibition": "-9.93% (inactive)"},
      {"compound": "CN1CCN(S(=O)(=O)c2ccc(NC(=O)c3ccco3)cc2)CC1", "activity change, negative = inhibition": "11.2% [at 46.1 µM] (inactive)"},
      {"compound": "CCOC(=O)N/N=C1\\CC(C)S(=O)(=O)c2ccc(Cl)cc21", "note": "(stereo not drawn)", "activity change, negative = inhibition": "2.2% (inactive)"},
      {"compound": "COc1ccc(OCC(=O)Nc2cc(C)c(Cl)cc2OC)c([N+](=O)[O-])c1", "activity change, negative = inhibition": "7.75% [at 46.1 µM] (inactive)"},
      {"compound": "CCOC(=O)C1C(c2ccc(OC)c(OC)c2)c2c([nH][nH]c2=O)CC1(C)O", "note": "(stereo not drawn)", "activity change, negative = inhibition": "-8.41% (inactive)"},
      {"compound": "CC(C)(C)c1cc(P(=O)(c2ccccc2)c2ccccc2)ccc1O", "activity change, negative = inhibition": "14.2% (inactive)"},
      {"compound": "COC(=O)c1sc(C(F)(F)F)c(-c2ccccc2)c1S(=O)(=O)N(C)C", "activity change, negative = inhibition": "7.84% (inactive)"},
      {"compound": "O=S(=O)(c1ccc(Cl)cc1)N1CCCN(c2ccc(C(F)(F)F)cn2)CC1", "activity change, negative = inhibition": "-10.6% (inactive)"},
      {"compound": "O=C(O)CCC(=O)Nc1nc2ccc([N+](=O)[O-])cc2s1", "activity change, negative = inhibition": "-9.22% [at 46.1 µM] (inactive)"},
      {"compound": "CN(C)N=Nc1ccc2nc[nH]c2c1", "activity change, negative = inhibition": "9.84% (inactive)"},
      {"compound": "O=C(O)Cc1csc(NC(=O)CSc2nnnn2-c2ccc(O)cc2)n1", "activity change, negative = inhibition": "-3.49% (inactive)"},
      {"compound": "Cc1ccc2c(c1)c1ncn(Cc3ccc(F)cc3)c(=O)c1n2C", "activity change, negative = inhibition": "-13.6% (inactive)"},
      {"compound": "CN(C(=O)CCn1c(=S)oc2ccccc21)C1CCCCC1", "activity change, negative = inhibition": "-13.5% (inactive)"},
      {"compound": "CC(Oc1ccc2ccccc2c1)C(=O)NNC(=S)NC(=O)c1ccco1", "note": "(stereo not drawn)", "Potency": "11.2 µM (active)"},
      {"compound": "COc1cc2c(cc1OC)CC(=O)N(CCCN(C)C[C@H]1Cc3cc(OC)c(OC)cc31)CC2", "activity change, negative = inhibition": "17.7% [at 46.1 µM] (inactive)"}
    ]}
  ]
}
